Compound activity deposited in PubChem by several laboratories.
PREPL inhibitor: inhibits the human prolyl oligopeptidase-like enzyme | 320,000 compounds, 0.68% hits | inhibition, % at 5.96 µM | recombinant PREPL, fluorescence polarization activity-based probe; in the data active = inhibition above about 43%
GRK2 aptamer HTS: inhibitors of human GRK2 displacing RNA aptamer | P25098 | bead flow cytometry, FAM-aptamer displacement from GRK2 | 330,000 compounds, 0.59% hits | inhibition of aptamer binding, % at 10 µM;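 active = inhibition of aptamer binding above 40%, roughly 3 SD of noise, on plates passing a quality check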;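 note: median bead fluorescence of bound FAM aptamer so fluorescent compounds give negative values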
JMJD2C inh: inhibitors of human GASC-1 (JMJD2C) demethylase; GST-JMJD2C(1-420) H3K9me3 demethylation, DELFIA europium; 330,000 compounds, 0.069% hits; inhibition, % at 2.35 µM; Q9H3R0; AID 2099;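 active = more than half of a compound's replicate wells show inhibition beyond 50%, single wells judged on their own value; inconclusive = some, but no more than half, of replicates pass 50% inhibition; inactive = no replicate passes 50% inhibition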;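 note: signal counts dimethyl H3K9 product captured on neutravidin plate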
VLA-4 inh: inhibition in a human VLA-4 binding assay; VLA-4 expressing cells, ligand binding flow cytometry; AID 2557; P13612; inhibition, % (about 7 µM as worked out from the volumes in the protocol); 330,000 compounds, 0.2% hits; in the data active = inhibition above about 50%
Pemphigus Ab inh: inhibitors of pemphigus antibody binding to human desmoglein-3; P32926; DSG3-coupled beads, scFv-anti-DSG3-GFP binding, flow cytometry; hits give low values; binding (percent of control), % at 10 µM; 310,000 compounds, 0.48% hits;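 active = binding more than 3 SD below its plate's average and above zero; inconclusive = below that plate limit but binding exactly zero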;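 note: hits lower antibody fragment binding to DSG3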
Target sequence (P32926 whole entry, looked up, the tested form may be a part): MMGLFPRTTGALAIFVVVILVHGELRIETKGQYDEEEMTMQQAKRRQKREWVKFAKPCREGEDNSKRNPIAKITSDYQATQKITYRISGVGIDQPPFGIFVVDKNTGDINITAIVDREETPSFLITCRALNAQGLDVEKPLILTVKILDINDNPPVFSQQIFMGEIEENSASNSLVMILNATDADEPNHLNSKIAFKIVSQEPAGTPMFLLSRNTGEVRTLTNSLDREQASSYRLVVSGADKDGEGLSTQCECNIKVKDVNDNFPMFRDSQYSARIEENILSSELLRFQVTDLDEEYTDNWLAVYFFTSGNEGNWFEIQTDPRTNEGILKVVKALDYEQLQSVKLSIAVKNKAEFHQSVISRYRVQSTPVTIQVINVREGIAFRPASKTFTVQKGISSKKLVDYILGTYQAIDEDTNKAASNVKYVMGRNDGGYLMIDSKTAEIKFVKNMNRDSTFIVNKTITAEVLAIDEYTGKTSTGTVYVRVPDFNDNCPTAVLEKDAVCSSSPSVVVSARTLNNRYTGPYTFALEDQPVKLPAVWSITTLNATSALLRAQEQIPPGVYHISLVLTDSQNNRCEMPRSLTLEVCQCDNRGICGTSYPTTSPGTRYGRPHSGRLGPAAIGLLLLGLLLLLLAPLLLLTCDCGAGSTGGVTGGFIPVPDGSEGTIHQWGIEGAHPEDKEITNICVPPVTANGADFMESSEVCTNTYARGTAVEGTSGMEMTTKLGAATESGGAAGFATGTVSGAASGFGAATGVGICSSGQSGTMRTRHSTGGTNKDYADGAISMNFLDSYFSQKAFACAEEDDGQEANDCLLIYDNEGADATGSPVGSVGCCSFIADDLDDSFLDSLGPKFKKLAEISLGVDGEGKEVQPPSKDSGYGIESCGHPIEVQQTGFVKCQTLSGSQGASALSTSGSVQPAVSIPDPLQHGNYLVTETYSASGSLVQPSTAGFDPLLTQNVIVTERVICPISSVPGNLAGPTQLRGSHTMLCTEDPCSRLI
Each line names hits and unclear results; the compound was inactive in the other large screens; ! = repeats disagree. Most compounds without a hit are left out; they make up all but 1.6% or so of the library.

Cn1cccc1/C=C1\C(=O)NC(=O)N(Cc2ccco2)C1=O	none (no result: PREPL inhibitor, GRK2 aptamer HTS, VLA-4 inh)
COCc1cc(OC(=O)N(C)C)nc2c1c(C)nn2C	JMJD2C inh 63
Cc1cccc(N2C(=O)NC(=O)/C(=C/c3ccc([N+](=O)[O-])o3)C2=O)c1	GRK2 aptamer HTS 44, JMJD2C inh 55 (no result: Pemphigus Ab inh)
Cc1nc(N2CCN(Cc3ccc4c(c3)OCO4)CC2)[nH]c(=O)c1C	none (no result: PREPL inhibitor, GRK2 aptamer HTS, VLA-4 inh)
O=C1NC(=O)N(c2ccc3c(c2)OCO3)C(=O)/C1=C/c1cccs1	GRK2 aptamer HTS 44
Cc1ccc([C@@H]2C[C@H]3[C@@H](CN2S(=O)(=O)c2ccc(Cl)cc2)C(=O)C[C@@H](c2ccccc2F)N3S(=O)(=O)c2ccc(C)cc2)cc1	none (no result: PREPL inhibitor, GRK2 aptamer HTS, JMJD2C inh, VLA-4 inh)
CCS(=O)(=O)Nc1cccc(C(=C2CCCCC2)c2cnc[nH]2)c1	none (no result: JMJD2C inh)
O=C(COc1ccc2c3c(c(=O)oc2c1)CCC3)N1C[C@H]2C[C@@H](C1)c1cccc(=O)n1C2	none
O=C1NC(=O)C(Sc2ccccc2[N+](=O)[O-])C(=O)N1	JMJD2C inh 69 (no result: Pemphigus Ab inh)
COc1ccc(/C=C2/C(=O)NC(=O)N(Cc3ccco3)C2=O)cc1	GRK2 aptamer HTS 82 (no result: Pemphigus Ab inh)
CCC1(c2ccc(-c3ccccc3)cc2)C(=O)NC(=O)NC1=O	none
COC(=O)C1=C(c2ccc(OC)c(OC)c2)C[C@@H]2CC[C@H]1N2C(=O)NC1Cc2ccccc2C1	none
CCN1CCN(c2ccc([N+](=O)[O-])cc2C=C2C(=O)NC(=O)NC2=O)CC1	JMJD2C inh 57
CCN1CCN(c2nc3c(c(=O)[nH]2)CCCC3)CC1	none
COc1cc(Br)cc(CN2CCN(C)CC2)c1O	JMJD2C inh 59
O=C1NC(=S)N(c2ccc(F)cc2)C(=O)/C1=C/c1ccco1	GRK2 aptamer HTS 99 (no result: Pemphigus Ab inh)
C#CC1(O)CCC2C3CCC4=C/C(=N/OCC(=O)NCC(=O)NC(C(=O)O)C(C)C)CC[C@]4(C)C3CC[C@@]21C (stereo partly specified)	none (no result: PREPL inhibitor)
NC(=O)c1ccc(N=Cc2c(O)n(Cc3ccco3)c(=O)[nH]c2=O)cc1	Pemphigus Ab inh 79
CCOC(=O)N1CCC(NC(=O)CCc2nc(C3=CCN(C)CC3)no2)CC1	JMJD2C inh 53
O=C1NC(=O)C(=Cc2ccc(-c3ccc(Cl)cc3)o2)C(=O)N1	Pemphigus Ab inh 72
CC(O)C1C=CC=CC(=O)OC2CC3OC4C5OC5(C)C(O)CC4(COC(=O)C(O)C(C)CCO1)C2(C)C31CO1 (stereo unspecified)	Pemphigus Ab inh 74 (no result: PREPL inhibitor, GRK2 aptamer HTS, JMJD2C inh, VLA-4 inh)
O=C(C(=C1N(Cc2ccc(Cl)nc2)CCN1Cc1ccc(Cl)nc1)[N+](=O)[O-])C(Cl)Cl	GRK2 aptamer HTS 44
Cc1cc(/C=C2\C(=O)NC(=O)N(Cc3ccccc3)C2=O)c(C)n1-c1ccc(Cl)c(C(=O)O)c1	GRK2 aptamer HTS 100
O=C1CC=C2C3CC4N(CCC45c4cc(O)c(O)cc4N1C25)CC3=CCBr (stereo unspecified)	Pemphigus Ab inh 54 (no result: PREPL inhibitor, GRK2 aptamer HTS, JMJD2C inh, VLA-4 inh)
C[C@H]1CC2C3CC=C4C[C@@H](O)CC[C@]4(C)C3CC[C@]2(C)[C@H]1O (stereo partly specified)	none
CN1/C(=C\C=C\C2=[N+](C)c3ccc4ccccc4c3C2(C)C)C(C)(C)c2ccccc21	GRK2 aptamer HTS 84 (no result: VLA-4 inh, Pemphigus Ab inh)
CCN(CC)c1ccc(N=Cc2c(O)n(Cc3ccco3)c(=O)[nH]c2=O)cc1	none (no result: Pemphigus Ab inh)
Cc1cccc(N2C(=O)NC(=O)/C(=C\C=C\c3ccco3)C2=O)c1	none
COc1ccc(Br)cc1CN1CCN(CCO)CC1	none
O=C(O)CCC(=O)NCCC1=c2ccccc2=N/C1=C\c1c(O)n(Cc2ccc(F)cc2)c(=S)[nH]c1=O	Pemphigus Ab inh 67
O=C(N/N=C\C1C(=O)NC(=S)N(c2ccccc2)C1=O)c1ccc(O)cc1 (stereo unspecified)	none
CCCCCCCCn1sccc1=O	Pemphigus Ab inh 87
CC1(C)C(C(=O)N2CCN(c3ccc(Cl)cc3)CC2)C1(C)C	none
C[C@@H]1CN([C@H](C)CO)C(=O)c2c(c3ccccc3n2C)-c2ccccc2CO[C@H]1CN(C)Cc1ccc2c(c1)OCCN2C	none (no result: PREPL inhibitor, GRK2 aptamer HTS, JMJD2C inh, VLA-4 inh)
CCOP(=O)(OCC)C(NC(=O)c1cccc([N+](=O)[O-])c1)C(Cl)(Cl)Cl (stereo unspecified)	Pemphigus Ab inh 83
CN1CCCC1CCOC(C)(c1ccccc1)c1ccc(Cl)cc1 (stereo unspecified)	none (no result: PREPL inhibitor, GRK2 aptamer HTS, JMJD2C inh, VLA-4 inh)
COc1ccc(OC)c(N2C(=O)NC(=O)C(CCc3ccncc3)(CCc3ccncc3)C2=O)c1	JMJD2C inh inconclusive
Cc1ccc2nc3c(cc2c1)CC1(C(=O)N(C)C(=O)N(C)C1=O)C1CCCCN31 (stereo unspecified)	JMJD2C inh 56, Pemphigus Ab inh inconclusive
Cc1ccc2nc3c(cc2c1)CC1(C(=O)N(C)C(=O)N(C)C1=O)C1COCCN31 (stereo unspecified)	none (no result: Pemphigus Ab inh)
CC1Oc2cc3c(-c4c(O)cc(O)c5c(O)c6c(cc45)OC(C)C(C)C6=O)c(O)cc(O)c3c(O)c2C(=O)C1C (stereo unspecified)	PREPL inhibitor 85 (no result: Pemphigus Ab inh)
COC(=O)CCCNC(=O)CN1CC(c2ccccc2)CC1=O (stereo unspecified)	none
CN1C(=O)C(Cc2ccsc2)C(=O)N(C)C1=O	JMJD2C inh 74
Cc1cc(C)cc(NC(=O)CCNC(=O)N2C[C@H]3C[C@@H](C2)c2cccc(=O)n2C3)c1	none
O=C1CC=C2C3CC4N(CCC45c4ccccc4N1C25)CC3=CCO (stereo unspecified)	none (no result: PREPL inhibitor, GRK2 aptamer HTS, JMJD2C inh, VLA-4 inh)
CN1C(=O)/C(=C/C=C/c2ccco2)C(=O)NC1=S	Pemphigus Ab inh 19
CC(=O)Nc1ccccc1C(=O)OCc1cccc(F)c1	VLA-4 inh 56
CN(C)S(=O)(=O)c1cc(NC(=O)COC(=O)Cc2ccccc2)ccc1Cl	Pemphigus Ab inh 88
CC(=O)Nc1ccccc1C(=O)OCc1ccc(C(=O)c2ccccc2)cc1	none (no result: VLA-4 inh)
COc1ccc(OC)c(N2C(=O)/C(=C/c3ccco3)C(=O)NC2=S)c1	GRK2 aptamer HTS 100 (no result: Pemphigus Ab inh)
O=C(CCc1nc(-c2ccccc2F)no1)N1CCC2(CC1)OCCO2	none (no result: Pemphigus Ab inh)
O=C1NC(=S)N(c2ccc(F)cc2)C(=O)/C1=C\c1ccoc1	none (no result: PREPL inhibitor, GRK2 aptamer HTS, JMJD2C inh, VLA-4 inh)
CC[C@@H](CO)NC(=O)[C@@H]1C=C2c3cccc4c3c(cn4C)C[C@H]2N(C)C1	PREPL inhibitor 54!
CCC(C)n1c(O)c(C=Nc2cccc(C(F)(F)F)c2)c(=O)[nH]c1=S (stereo unspecified)	none
O=[N+]([O-])c1ccccc1Cl	none
O=[N+]([O-])CCO	none
C#C[C@]1(O)CC[C@H]2[C@@H]3CCC4=Cc5nc6nc7ccccc7n6cc5C[C@]4(C)[C@H]3CC[C@@]21C	Pemphigus Ab inh 63 (no result: JMJD2C inh)
O=C(CCNC(=O)N1C[C@H]2C[C@@H](C1)c1cccc(=O)n1C2)Nc1ccc(F)cc1	Pemphigus Ab inh 80
CCN1/C(=C/C=C/C2=[N+](CC)c3ccccc3C2(C)C)C(C)(C)c2ccccc21	none (no result: PREPL inhibitor, GRK2 aptamer HTS, JMJD2C inh, VLA-4 inh)
O=c1cccc2n1CC1CC2CN(c2ncnc3c2cnn3-c2ccc(Cl)cc2)C1 (stereo unspecified)	none
